Shown are actives, neighbours in structure and some others; about 19% of the full set was active somewhere.
HT1080NT lethal = kills 2HG-producing HT-1080-NT fibrosarcoma cells | HT-1080-NT fibrosarcoma viability, CellTiter-Glo ATP luminescence, 48 h | Potency, µM (top dose mostly 46.1 µM), usual class: cytotoxic | 360,000 tested, 1.6% active;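 further: NT is the 2HG producing partner of a matched IDH1 knockdown line; nearly all actives have a fitted effect of over 55% in size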
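HT-1080-NT fibrosarcoma cells (2HG-overproducing), 750 cells/well in RPMI with 5% FBS, dosed after 2 h and incubated 48 h at 37C. CellTiter-Glo luminescence normalized to DMSO and no-cell wells; concentration-response curves fitted and classed.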
TDP1 cell CPT = DT40-hTDP1 cell growth loss with CPT; chicken DT40 Tdp1-/-;hTDP1 cells + 20 nM CPT, ATP luminescence, 48 h; Potency, µM (doses to about 46.2 µM), most hits filed as inhibitors; 420,000 tested, 12% active; further: nearly all actives have a fitted effect of over 55% in size
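Chicken DT40 Tdp1-/- cells stably complemented with human TDP1 were seeded at 400 cells/well in medium containing 20 nM camptothecin, exposed to pin-transferred compounds, and grown at 37 °C for at least 48 hr. Viability was read as ATP luminescence.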
HT1080 IDH1KD tx = kills HT-1080 cells with IDH1 knockdown. 360,000 tested, 2% active. AID 686971. HT-1080 IDH1 knockdown viability, ATP luminescence, 48 h. Potency, µM (doses to about 46.1 µM), most hits filed as cytotoxic
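CellTiter-Glo luminescence after 48 h compound exposure at 37 degrees C of IDH1-knockdown HT-1080 cells in 5% FBS RPMI. %Activity scaled between DMSO wells and cell-free media wells, with curves fitted and assigned curve classes.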
ELG1 repair inh = ELG1-dependent DNA repair inhibition; HEK293T ELG1-luciferase reporter, luminescence, 16 h; DNA damage induced by 5-fluorouridine; Potency, µM (doses to about 46.1 µM), actives largely listed as inhibitors; 330,000 tested, 2.3% active; AID 504467; further: nearly all actives have a fitted effect of over 55% in size
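Cells (2,000 per well) received 5-fluorouridine plus test compound or DMSO and were incubated 16 hr at 37 °C, 5% CO2. Luciferase activity was read by luminescence 30 min after ONE-Glo addition; signal suppression marked inhibition of damage-induced ELG1 function.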
IL1B secr inh = blocks inflammasome-driven IL-1 beta release; THP-1 LPS/ATP IL-1B secretion, AlphaLISA, 16 h; hits give low values; activity change, % at 57.5 µM; 360,000 tested, 4.7% active; AID 743279; in the data active means activity change below about -50%; inconclusive means mostly about -30% to -49%
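Secreted IL-1B measured by AlphaLISA bead assay after 16 h compound exposure of THP-1 cells; compounds (final up to 57.5 uM) added 1 h before LPS (250 ng/mL) and ATP (1.25 mM) stimulation; lower signal means less secretion.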
TDP1 cell noCPT = qHTS for Inhibitors of human tyrosyl-DNA phosphodiesterase 1 (TDP1): qHTS in cells in absence of CPT; DT40 Tdp1-/- hTDP1 cells, no CPT, ATP luminescence, 48 h; Potency, µM (top dose mostly 46.2 µM), hits mostly inhibitors; 420,000 tested, 15% active; AID 686978, 2013; further: nearly all actives have a fitted effect of over 55% in size
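Stably hTDP1-transfected Tdp1-null chicken DT40 cells were treated with library compounds minus camptothecin and grown for at least 48 hr at 37 °C, after which cellular ATP was quantified by luminescence.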
Of the large screens only hits and unclear results are named; the others gave an inactive call. Unless noted, the call rests on the fitted dose curve; in most records, active means well fitted curve in the direction sought with a large enough effect; inconclusive means small, poorly fitted or top-dose-only effect, or another doubt; inactive means no such curve, though single readings can be large; an effect the other way counts as inactive or inconclusive.

Cc1cc(C)n(CCC(=O)Nc2ccc3c(c2)OCCO3)n1	ELG1 repair inh inconclusive
Cc1ccc(-c2nnc3ccccc3c2C(=O)Nc2cccc(Cl)c2)cc1	none (no result: HT1080NT lethal, HT1080 IDH1KD tx, ELG1 repair inh, IL1B secr inh)
COC(=O)C1=C(C)NC(C)=C(C(=O)O[C@@H]2CCCN(Cc3ccccc3)C2)[C@@H]1c1cccc([N+](=O)[O-])c1	HT1080NT lethal inconclusive, TDP1 cell CPT 18.4µM, HT1080 IDH1KD tx inconclusive, IL1B secr inh inconclusive, TDP1 cell noCPT 10.3µM (no result: ELG1 repair inh)
O=C(Nc1cc(C(F)(F)F)cc(C(F)(F)F)c1)[C@H]1O[C@@H](n2ccc(=O)[nH]c2=O)[C@H](O)[C@@H]1O	none (no result: ELG1 repair inh)
CCc1ccc(CN2CCC(n3nccc3NC(=O)c3ccccc3Cl)CC2)cc1	TDP1 cell CPT 23µM, IL1B secr inh -50, TDP1 cell noCPT inconclusive
Cc1ccc(CNC(=O)C2CCCN(S(=O)(=O)c3ccc4c(c3)oc(=O)n4C)C2)cc1 (configuration not stated)	TDP1 cell noCPT inconclusive (no result: HT1080NT lethal, HT1080 IDH1KD tx, ELG1 repair inh, IL1B secr inh)
COc1ccccc1N1CCN(C(=S)Nc2cccc(C)c2)CC1	TDP1 cell CPT 23µM, HT1080 IDH1KD tx inconclusive, TDP1 cell noCPT 23µM
Cc1noc(C)c1S(=O)(=O)NCCc1csc2nc(-c3ccc(F)cc3)nn12	TDP1 cell CPT 18µM, TDP1 cell noCPT 23µM (no result: HT1080NT lethal, HT1080 IDH1KD tx, ELG1 repair inh, IL1B secr inh)
O=C(/C=C/c1ccc(N2CCC(c3ccccc3)=N2)cc1)c1ccccc1	TDP1 cell CPT inconclusive, ELG1 repair inh inconclusive, IL1B secr inh -94
CCCn1c2ccccc2c2cnn(CC(=O)NC3CCCCC3C)c(=O)c21 (configuration not stated)	TDP1 cell CPT inconclusive, TDP1 cell noCPT 18µM
Cc1ccc2cc(C(c3nnnn3C3CCCC3)N(Cc3ccccc3)Cc3ccco3)c(=O)[nH]c2c1 (configuration not stated)	TDP1 cell CPT 20.6µM, TDP1 cell noCPT inconclusive
COc1ccc(OCC(O)Cn2c(=N)n(Cc3ccccc3)c3ccccc32)cc1 (configuration not stated)	HT1080NT lethal inconclusive, TDP1 cell CPT inconclusive, HT1080 IDH1KD tx 11µM, ELG1 repair inh inconclusive, IL1B secr inh -97, TDP1 cell noCPT 6.5µM
c1cc2c(cc1C1=NNC(=NC3CC3)SC1)OCCO2	HT1080NT lethal 16µM, TDP1 cell CPT 21µM, HT1080 IDH1KD tx 12µM, ELG1 repair inh inconclusive, TDP1 cell noCPT 16µM
NC(=O)c1ccc(NC(=O)COC(=O)CCN=C2NS(=O)(=O)c3ccccc32)cc1	none
CN1CCc2c(sc(N)c2C(N)=O)C1	TDP1 cell CPT 26µM, TDP1 cell noCPT 21µM
CCOc1ccc(Nc2ccnc3cc(Cl)ccc23)cc1	HT1080NT lethal inconclusive, TDP1 cell CPT inconclusive, HT1080 IDH1KD tx inconclusive, ELG1 repair inh inconclusive, TDP1 cell noCPT inconclusive
CC(=O)NS(=O)(=O)c1ccc(NC(=O)C(Sc2ccccc2)c2ccccc2)cc1 (configuration not stated)	none
Cc1ccc(C(=O)NC(NCc2ccccc2)C(Cl)(Cl)Cl)cc1 (configuration not stated)	none
Cc1cc2nnc(SCC(=O)N(C)C3CCS(=O)(=O)C3)n2c2ccccc12 (configuration not stated)	none
Cc1ccc(NC(=O)COC(=O)c2cccc3c2C(=O)c2ccccc2C3=O)c(C)c1	TDP1 cell CPT inconclusive, HT1080 IDH1KD tx inconclusive, ELG1 repair inh 10µM, TDP1 cell noCPT inconclusive
COc1ccc(NC(=O)c2c(-c3ccccc3Cl)noc2C)c(OC)c1	HT1080NT lethal inconclusive, TDP1 cell CPT inconclusive, HT1080 IDH1KD tx inconclusive, ELG1 repair inh 18.4µM, TDP1 cell noCPT inconclusive
Cc1ccc(S(=O)(=O)N(CCCN2CCCC2=O)Cc2cc3c(C)ccc(C)c3[nH]c2=O)cc1	TDP1 cell CPT 18µM, ELG1 repair inh inconclusive, TDP1 cell noCPT 23µM
COc1ccc(-n2c(=O)c3ccccc3n(Cc3cccc(C)c3)c2=O)cc1OC	none
Cc1noc(C)c1-c1nccc(N2CCNCC2)n1	none (no result: HT1080NT lethal, HT1080 IDH1KD tx, ELG1 repair inh, IL1B secr inh)
